Legend:
Experiment in all cases: PBM binding z-score (relative to random genomic background probes); higher = stronger binding; sequences stand for … in GC…GCGATTGACAGCGTAGAATGAAGG
[1] = tested on: FXR:RXRa (NR concentration 270 nM, RXRa partner concentration 90 nM)
How it was run: (§1)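 Ligand-free nuclear receptor dimers were applied to custom Agilent 4×180K protein-binding microarrays whose double-stranded probes carried direct-repeat seeds, single-nucleotide variants, half-site ablations and random human genomic background sequences in 34-nt variable regions. Incubation lasted 1 h. Binding z-scores were computed against the random background probes from regression-normalized fluorescence.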

[2] = tested on: LXRa:RXRa (NR concentration 270 nM, RXRa partner concentration 90 nM)
How it was run: as §1

[3] = tested on: LXRa homodimer (NR concentration 270 nM)
How it was run: as §1

[4] = tested on: LXRb:RXRa (NR concentration 270 nM, RXRa partner concentration 90 nM)
How it was run: as §1

[5] = tested on: LXRb homodimer (NR concentration 270 nM)
How it was run: as §1

[6] = tested on: PPARa:RXRa (NR concentration 270 nM, RXRa partner concentration 90 nM)
How it was run: as §1

[7] = tested on: PPARg:RXRa (NR concentration 180 nM, RXRa partner concentration 90 nM)
How it was run: as §1

[8] = tested on: PPARg:RXRa 270nM:90nM, anti-RXR (NR concentration 270 nM, RXRa partner concentration 90 nM)
How it was run: as §1

[9] = tested on: PPARg:RXRa 30nM:10nM, anti-RXR (NR concentration 30 nM, RXRa partner concentration 10 nM)
How it was run: as §1

[10] = tested on: PPARg:RXRa 90nM:30nM, anti-RXR (NR concentration 90 nM, RXRa partner concentration 30 nM)
How it was run: as §1

Sequence | PBM binding z-score [1] | PBM binding z-score [2] | PBM binding z-score [3] | PBM binding z-score [4] | PBM binding z-score [5] | PBM binding z-score [6] | PBM binding z-score [7] | PBM binding z-score [8] | PBM binding z-score [9] | PBM binding z-score [10]
AGAACGAGGGCACGCTGAGTTGATAGCGGAGTAG | 1.07 | 0.591 | -0.337 | 0.0446 | -0.975 | 1.83 | 1.78 | 1.71 | -0.0619 | 0.703
AGAATGAGGTTAAGATCAGGGCAACAGAATACAT | 2.64 | 2.98 | 0.329 | 2.17 | 0.282 | 3.7 | 2.57 | 2.84 | 1.29 | 2.24
CCTACTGGGCCATTCGGAGGTCATTGATCATATG | 1.8 | 2.8 | 4.71 | 2.59 | -0.128 | 3.01 | 1.38 | 2.45 | 0.304 | 1.27
GGAACGAGGGCAAGTTGATAACAGAGTTTGATGG | 0.773 | 0.307 | -0.071 | 0.262 | -0.233 | 1.76 | 1.52 | 1.14 | 0.316 | 1.03
AGAACGAGGGCACGCTGAGTTGATCGCAGAGTAG | 0.98 | 0.604 | -0.623 | 0.0852 | -0.872 | 2.16 | 1.93 | 1.66 | 0.193 | 0.789
ATTGAAAGGTCGAAGGTGAGTATACCCACCCGAA | 4.77 | 3.47 | 0.632 | 2.97 | 0.961 | 4.74 | 5.11 | 5.53 | 2.82 | 5.09
ATATGTAGGTTACATCCGGGTTATTCAGGCTATG | 0.937 | 3.18 | 0.529 | 1.71 | 0.53 | 3.59 | 5.15 | 4.27 | 2 | 3.64
ATACCAAGGTGATCGTGAGGACGTTGATACTAAC | 0.587 | 0.135 | -0.00187 | 0.0444 | -0.331 | -0.0562 | 0.622 | 0.0338 | -0.0535 | -0.287
TAGCCTAGATCATGGGCCAGTATACCACGCGAAC | -0.688 | -0.764 | -0.759 | -0.614 | -0.395 | -0.574 | 0.555 | -0.555 | -0.628 | -0.462
TCTTGTAGGTCAACAGGAGGTTAAGAAAGATCGA | 5.53 | 4.75 | 1.77 | 3.93 | 1.27 | 5.74 | 7.68 | 6.79 | 5.3 | 6.38
CCAGACAGGTGAAAAGTAACTCAGTCTGGTACGC | -0.306 | -0.0475 | -0.078 | 0.0504 | -0.286 | 1.01 | 1.08 | 2.27 | 0.369 | 1.43
ATCTCTAGATAAAGTTCAGTGAAAGATCGATAGA | 0.465 | 1.1 | 1.05 | 0.684 | 0.314 | 1.48 | 2.39 | 3.45 | 1.46 | 3.1
ACCTCTAGGTAACAAGTTCAGTGAAAGAGAGGAC | 0.245 | 0.295 | 0.188 | 0.426 | -0.0173 | 1.02 | 1.18 | 1.5 | 0.452 | 1.29
CCTACTGGGCAATCAGGTCATTGATATCAACGTT | 0.891 | 1 | 0.766 | 1.27 | -0.496 | 2.26 | 1.34 | 2.44 | 0.371 | 1.25
CTACCAAGGTGAACAAGGTAGTTGATTACTATTC | 0.29 | 0.269 | -0.28 | 0.647 | -0.774 | 1.19 | 0.675 | 0.808 | 0.0377 | 0.215
TCTTGTAGATCAAAGGTTAAAAAAGCCGAAGCCT | 1.88 | 2.35 | 0.549 | 2.44 | 0.41 | 4.79 | 8.35 | 8.18 | 7.69 | 9.24
ACAGACAGGTGATGAAGGAAACTCAGGCTATCAT | 0.101 | -0.0621 | -0.0645 | -0.383 | -0.211 | 0.0161 | 0.66 | -0.12 | 0.224 | -0.159
AGAATGAGGTTAAGGTCAGGGAAACAGAATACAT | 5.36 | 4.12 | 0.675 | 3.93 | 0.526 | 5.21 | 5.25 | 5.04 | 2.44 | 4.29
TATCGGAGGACACGAAAGGTCAGAGCTCGACATC | 3.35 | 4.54 | 4.27 | 3.43 | 0.855 | 3.93 | 2.18 | 2.81 | 1.03 | 2.13
CCGAGTAGGTTATGGGGCATTCACGCAACGGTGA | 0.165 | 0.583 | -0.0835 | 0.908 | 0.284 | 2.27 | 3.48 | 4.67 | 2.32 | 4.69
GCTTGCAGGCCATTTGGGTCACTCAATGACGGGC | 0.139 | 0.261 | -0.325 | 0.146 | -0.138 | 1.74 | 0.845 | 0.922 | 0.00542 | 0.391
GATACAGGGTCAGCTAGAGGCCTGAGTATGGAAA | 4.07 | 2.14 | -0.546 | 1.75 | -0.639 | 4.25 | 3.02 | 2.86 | 0.545 | 1.56
TCATATAGGTAAAAGGTGAAACTCGGTGTGGTAA | 2.3 | 2.26 | 0.259 | 2.39 | 0.198 | 5.64 | 9.08 | 8.59 | 8.64 | 9.69
